Measurements taken from PubChem BioAssay (NCATS).
Results filed as inconclusive are left out. A number with no mark means an inactive call. Activity calls are given as the source filed them. The call rests on the fitted dose curve; in most records, active means well fitted inhibition curve with a large enough effect; inconclusive means small, poorly fitted or top-dose-only effect; inactive means flat fitted curve, though single readings scatter. Positions of bridges follow the written chain, without caps; N, C: chain ends. Non-standard residues stand in square brackets, D forms with d. Residues, ends and D or L forms follow the SMILES beside them. ξ: configuration not given here. *: point of attachment. Octanoyl(6-Me) = CCC(C)CCCCC(=O)*; ξThr(3R) = C[C@@H](O)C(N)C(=O)O; dDab = NCC[C@@H](N)C(=O)O; Dab = NCC[C@H](N)C(=O)O

System: HEK293
Test: Cytotoxic Profiling of Annotated Libraries Using Quantitative High-Throughput Screening (AID 1296008); further: nearly all actives have a fitted effect of over 60% in size
Details: Five cell lines viability, CellTiter-Glo ATP luminescence, 48-72 h; max response: hits give low values
Text: Cell-based phenotypic screening is a commonly used approach to discover biological pathways, novel drug targets, chemical probes and high-quality hit-to-lead molecules. Many hits identified from high-throughput screening campaign are ruled out through a series of follow-up potency, selectivity/specificity, and cytotoxicity assays. Prioritization of molecules with little or no cytotoxicity for a more in-depth downstream evaluation influence the future direction of projects, so cytotoxicity profiling of the screening libraries at early stage is essential for increasing the likelihood of candidate success. […] For the annotated library, we also examined the primary targets and mechanistic pathways regularly associated with cell death. To our knowledge, this is the first study to use high-throughput screening to profile large libraries for cytotoxicity assessment in both normal and cancer cell lines. In summary, the results generated here constitutes a valuable resource for the scientific community and provides insight on identifying cytotoxic compounds with particular mechanisms of action, and prioritizing compounds with suitable cytotoxicity profile for further evaluation.
A pintool (Kalypsys) was used to transfer 23 nL of compound solution to the 1536-well assay plates. After 48 or 72 hr incubation at 37 degree Celsius, 5% CO2 and 95% humidity, 2.5 uL of CellTiter-Glo (Promega) was dispensed into each well using a dispenser (Aspect Automation, St. Paul, MN) with solenoid valves (Lee Valves, Westbrook CT). Plates were left at room temperature for 10 min before imaging the ATP-coupled luminescence using a ViewLux microplate imager (PerkinElmer, Waltham, MA).
On the % scale 0 is the no-effect control and ±100 the full control effect; potency means the concentration at half of the fitted maximal effect.

SMILES	max response [%]	Potency	outcome
CCCCC(=O)O[C@]1(C(=O)CO)[C@@H](C)C[C@H]2[C@@H]3CCC4=CC(=O)C=C[C@]4(C)[C@@]3(F)[C@@H](O)C[C@@]21C	3.05	–	–
COc1ccc(Nc2cc(-c3cnc(N)nc3)nc(N3CCOCC3)n2)cn1	–	1.87 µM (active)	–
Cc1coc2c1C(=O)C(=O)c1c-2ccc2c(C)cccc12	-8.46	–	–
NC(=O)N1CCC(CC(=O)N2CCC([C@H]3c4ncc(Br)cc4CCc4cc(Cl)cc(Br)c43)CC2)CC1	–	1.32 µM (active)	–
C=C(C)[C@@H]1CC[C@]2(C(=O)O)CC[C@]3(C)[C@H](CC[C@@H]4[C@@]5(C)CC[C@H](O)C(C)(C)[C@@H]5CC[C@]43C)[C@@H]12	-13.5	–	–
COc1cc(C)c(C=CC(C)=CC=CC(C)=CC(=O)O)c(C)c1C	-16.6	–	–
COc1cc2c(cc1O)CCC1C2CC[C@@]2(C)C1CC[C@@H]2O (stereo not given in full)	–	1.18 µM (active)	–
COc1cc([C@@H]2c3cc4c(cc3[C@H](O)[C@H]3COC(=O)[C@@H]23)OCO4)cc(OC)c1OC	–	0.132 µM (active)	–
c1coc(CNc2ncnc3nc[nH]c23)c1	–	–	inactive
O=C(C[C@@H]1CC=CCCC(=O)O[C@H](c2ccccc2)CNC1=O)NCc1ccc(Cl)cc1	-3.28	–	–
CCc1cnn2c(NCc3ccc[n+]([O-])c3)cc(N3CCCC[C@@H]3CCO)nc12	–	0.0332 µM (active)	–
O=S(=O)(O)CCSSCCS(=O)(=O)O	–	–	inactive
N#Cc1cc(NC(=O)Nc2nnc(-c3ccncc3)s2)ccc1-c1cn[nH]c1	–	–	inactive
CCOC(=O)C1=C(C)NC(=S)NC1c1cccc(O)c1 (stereo not given)	–	0.0132 µM (active)	–
Nc1ccn(C2CO[C@H](CO)O2)c(=O)n1 (stereo not given in full)	-12.3	–	–
CCOC(=O)N1CCN([N+]([O-])=NOc2ccc([N+](=O)[O-])cc2C#N)CC1	–	3.32 µM (active)	–
C=C1C(=O)O[C@H]2[C@@H]1CCC(C)=CCC[C@@]1(C)O[C@@H]21	–	4.18 µM (active)	–
C#CCC(Cc1cnc2nc(N)nc(N)c2n1)c1ccc(C(=O)N[C@@H](CCC(=O)O)C(=O)O)cc1 (stereo not given in full)	–	0.0418 µM (active)	–
C[C@H](NC(=O)C(C#N)=Cc1cccc(Br)n1)c1ccccc1	–	4.18 µM (active)	–
CON=C(C(=O)N[C@@H]1C(=O)N2C(C(=O)O)=C(Cn3ccc(=N)n3CCO)CS[C@H]12)c1csc(N)n1	-24.1	–	–

SMILES	max response [%]	Potency	outcome
Cc1cnc(Nc2ccc(CN3CCOCC3)cc2)nc1Nc1cccc(S(=O)(=O)NC(C)(C)C)c1	–	3.66 µM (active)	–
C[C@@H]1[C@H](C)CC[C@]2(C(=O)O)CC[C@]3(C)C(=CC[C@@H]4[C@@]5(C)C[C@@H](O)[C@H](O)[C@@](C)(CO)[C@H]5CC[C@]43C)[C@@H]12	-10.4	–	–
C[C@@H](NCc1cc2ccccc2[nH]1)c1cccc2ccccc12	-2.05	–	–
COc1cccc2c1C(=O)c1c(O)c3c(c(O)c1C2=O)C[C@@](O)(C(=O)CO)C[C@@H]3O[C@H]1C[C@H](N)[C@@H](O)[C@H](C)O1	–	0.132 µM (active)	–
CC(=O)O[C@H]1C[C@@H]2CC[C@H]3[C@H]4C[C@H]([N+]5(C)CCCCC5)[C@@H](OC(C)=O)[C@@]4(C)CC[C@@H]3[C@@]2(C)C[C@H]1N1CCCCC1	2.19	–	–
CC[C@]12C=CCN3CC[C@@]4(c5cc([C@@]6(C(=O)OC)C[C@H]7C[C@@H](C(C)(F)F)CN(Cc8c6[nH]c6ccccc86)C7)c(OC)cc5N(C)[C@H]4[C@@](O)(C(=O)OC)[C@H]1OC(C)=O)[C@@H]32	–	0.0083 µM (active)	–
COc1ccc(C[C@@H](C)[C@@H](C)Cc2ccc(OC)c(OC)c2)cc1OC	–	2.64 µM (active)	–
C[C@@]12C(=O)OC(=O)[C@@]1(C)C1CCC2O1	–	8.33 µM (active)	–
COc1cccc2c1C(=O)c1c(O)c3c(c(O)c1C2=O)C[C@@](O)(C(C)=O)C[C@H]3O[C@H]1C[C@H](N)[C@H](O)[C@H](C)O1	–	0.0662 µM (active)	–
OC[C@H]1OC(O)C[C@@H](O)[C@H]1O (stereo not given in full)	–	–	inactive
COC1=C(OC)C(=O)C(CC=C(C)CCC=C(C)CCC=C(C)CCC=C(C)CCC=C(C)CCC=C(C)CCC=C(C)CCC=C(C)CCC=C(C)CCC=C(C)C)=C(C)C1=O	-5.18	–	–
N#CC(=Cc1ccc(O)c(O)c1)C(=O)NCc1ccccc1	-6.05	–	–
Oc1cc(-c2nc(-c3ccccc3)[nH]c2-c2ccncc2)ccc1Cl	–	23.5 µM (active)	–
CCC(C)CCCCC(=O)N[C@@H](CCN)C(=O)NC(C(=O)N[C@H](CCN)C(=O)N[C@@H]1CCNC(=O)C([C@@H](C)O)NC(=O)[C@@H](CCN)NC(=O)[C@@H](CCN)NC(=O)[C@@H](CC(C)C)NC(=O)[C@H](Cc2ccccc2)NC(=O)[C@H](CCN)NC1=O)[C@@H](C)O (stereo partly drawn) ({Octanoyl(6-Me)}-[Dab][ξThr(3R)][dDab][dDab][Dab]F[dL][dDab][dDab][ξThr(3R)]; lactam 4-C)	–	–	inactive
Cc1ccc(O)c(C(CCN(C(C)C)C(C)C)c2ccccc2)c1 (stereo not given)	-19.9	–	–
CO[C@@H]1[C@@H](O)[C@H](O)[C@@H](n2c3c(Cl)cccc3c3c4c(c5c6cccc(Cl)c6[nH]c5c32)C(=O)NC4=O)O[C@@H]1CO	–	0.662 µM (active)	–
O=C(C=CC#Cc1cccc(NS(=O)(=O)c2ccccc2)c1)NO	–	8.33 µM (active)	–
C[N+](C)([O-])CCNc1ccc(NCC[N+](C)(C)[O-])c2c1C(=O)c1c(O)ccc(O)c1C2=O	–	5.26 µM (active)	–
C=C1CCC2[C@](C)(CO)C(O)CC[C@]2(C)C1CC=C1C(=O)OCC1O (stereo not given in full)	-3.28	–	–
COC(=O)[C@@H]1[C@H]2C[C@@H]3c4[nH]c5ccccc5c4CCN3C[C@@H]2CC[C@@H]1O	–	–	inactive
